Holding throughout (test): DAPPL (digital affinity profiling via proximity ligation, sequencing); 10 mM Tris-HCl pH 7.5, 50 mM NaCl, 1 mM DTT, 4% glycerol, room temperature, 30 min; GST-TFs on glutathione beads, 16-mer random dsDNA library, 0.1% formaldehyde crosslink after washing; high values mean tight binding
Common to all, as to conditions: protein: recombinant; tags: N-terminal GST; dsDNA, one strand shown

Assay [1] addresses T1, FLI1 (Homo sapiens, UniProt Q01543 1-452).
T1 sequence: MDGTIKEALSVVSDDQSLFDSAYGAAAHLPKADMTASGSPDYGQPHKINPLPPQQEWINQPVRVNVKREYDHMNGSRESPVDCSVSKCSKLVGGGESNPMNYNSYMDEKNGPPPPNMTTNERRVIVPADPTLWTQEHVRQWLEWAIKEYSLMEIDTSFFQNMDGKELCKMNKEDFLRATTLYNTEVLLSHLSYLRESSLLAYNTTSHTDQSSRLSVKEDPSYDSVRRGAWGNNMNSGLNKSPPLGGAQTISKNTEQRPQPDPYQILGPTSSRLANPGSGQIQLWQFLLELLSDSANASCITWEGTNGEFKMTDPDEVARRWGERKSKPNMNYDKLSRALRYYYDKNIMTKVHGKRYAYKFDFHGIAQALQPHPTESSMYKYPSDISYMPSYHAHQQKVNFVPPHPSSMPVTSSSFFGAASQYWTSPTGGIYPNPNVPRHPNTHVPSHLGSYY
The method, boiled down:
(§1)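 In yeast, human transcription factors were expressed with a GST fusion, then pulled down on glutathione beads and given DNA barcodes. Pooled with a tag-only sample, they were exposed to 200 nmole of a 16-mer random double-stranded DNA library (Tris/NaCl/DTT/glycerol buffer, room temperature, 30 min), washed, crosslinked with 0.1% formaldehyde, proximity-ligated using BsaI/T4 ligase for 1 h at 37 °C, PCR-amplified and read on an Illumina NextSeq500. Each hexamer's frequency of reads for a factor, divided by the matching frequency for the tag-only sample, gives the binding signal.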

For assay [2], the target named is T2, ELK1 (Homo sapiens, UniProt P19419 1-428).
T2 sequence: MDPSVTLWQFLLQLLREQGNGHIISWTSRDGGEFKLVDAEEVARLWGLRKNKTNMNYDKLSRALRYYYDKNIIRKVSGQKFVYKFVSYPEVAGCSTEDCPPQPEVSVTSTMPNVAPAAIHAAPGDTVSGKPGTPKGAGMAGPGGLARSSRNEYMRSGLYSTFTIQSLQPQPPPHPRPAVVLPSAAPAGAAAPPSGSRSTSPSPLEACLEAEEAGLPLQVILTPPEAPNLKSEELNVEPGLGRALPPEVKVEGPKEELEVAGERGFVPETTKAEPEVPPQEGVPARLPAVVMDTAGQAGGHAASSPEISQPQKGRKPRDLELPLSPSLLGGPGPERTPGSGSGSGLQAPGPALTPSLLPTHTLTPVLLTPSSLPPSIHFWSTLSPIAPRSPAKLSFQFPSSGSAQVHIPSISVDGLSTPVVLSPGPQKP
The method, boiled down: as §1

The target in assay [3] is T3, GABPA (Homo sapiens, UniProt Q06546 1-454).
T3 sequence: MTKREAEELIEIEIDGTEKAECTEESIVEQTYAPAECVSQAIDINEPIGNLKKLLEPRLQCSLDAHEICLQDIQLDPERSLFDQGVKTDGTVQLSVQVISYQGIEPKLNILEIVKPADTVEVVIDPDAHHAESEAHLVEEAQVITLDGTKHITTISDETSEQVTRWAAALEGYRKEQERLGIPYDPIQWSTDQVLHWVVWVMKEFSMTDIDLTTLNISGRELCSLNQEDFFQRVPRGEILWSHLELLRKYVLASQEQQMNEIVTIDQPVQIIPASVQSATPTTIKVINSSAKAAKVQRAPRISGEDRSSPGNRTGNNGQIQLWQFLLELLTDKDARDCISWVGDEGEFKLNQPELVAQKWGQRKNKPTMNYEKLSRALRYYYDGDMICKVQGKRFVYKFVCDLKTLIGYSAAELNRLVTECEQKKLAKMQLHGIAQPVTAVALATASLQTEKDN
The method, boiled down: as §1

For assay [4], the target named is T4, ERG (Homo sapiens, UniProt P11308 1-479).
T4 sequence: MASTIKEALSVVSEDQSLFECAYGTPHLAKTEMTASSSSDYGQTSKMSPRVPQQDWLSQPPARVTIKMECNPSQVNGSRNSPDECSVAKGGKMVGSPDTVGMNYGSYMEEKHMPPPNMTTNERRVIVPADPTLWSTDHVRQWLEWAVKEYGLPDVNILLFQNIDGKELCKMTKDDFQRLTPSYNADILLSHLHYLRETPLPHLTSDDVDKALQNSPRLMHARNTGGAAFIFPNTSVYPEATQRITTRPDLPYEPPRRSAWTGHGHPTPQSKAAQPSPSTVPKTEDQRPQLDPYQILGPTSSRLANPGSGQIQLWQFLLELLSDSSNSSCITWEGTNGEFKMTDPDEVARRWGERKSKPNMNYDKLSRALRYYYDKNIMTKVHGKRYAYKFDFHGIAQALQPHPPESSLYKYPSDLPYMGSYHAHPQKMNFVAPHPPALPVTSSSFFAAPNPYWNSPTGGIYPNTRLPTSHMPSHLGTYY
The method, boiled down:
as §1

For assay [5], the target named is ELF1 (Homo sapiens, UniProt P32519 1-619). The method, boiled down:
as §1

Assay [6] concerns the target T5, EHF (Homo sapiens, UniProt Q9NZC4 1-300).
T5 sequence: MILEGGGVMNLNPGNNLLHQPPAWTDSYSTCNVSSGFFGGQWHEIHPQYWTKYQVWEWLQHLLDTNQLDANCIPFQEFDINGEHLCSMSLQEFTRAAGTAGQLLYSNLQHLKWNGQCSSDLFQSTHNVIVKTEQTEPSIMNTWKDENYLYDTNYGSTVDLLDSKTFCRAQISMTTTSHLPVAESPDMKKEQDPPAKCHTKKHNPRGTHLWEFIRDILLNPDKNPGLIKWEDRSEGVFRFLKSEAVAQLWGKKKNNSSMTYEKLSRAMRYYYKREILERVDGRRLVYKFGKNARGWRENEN
The method, boiled down:
as §1

Assay [7] addresses SPI1 (Homo sapiens, UniProt P17947 1-270). In outline: as §1
In assay [8] the target is SPIB (Homo sapiens, UniProt Q01892 1-262). In outline: as §1
Sequence of SPIB (Q01892 whole entry): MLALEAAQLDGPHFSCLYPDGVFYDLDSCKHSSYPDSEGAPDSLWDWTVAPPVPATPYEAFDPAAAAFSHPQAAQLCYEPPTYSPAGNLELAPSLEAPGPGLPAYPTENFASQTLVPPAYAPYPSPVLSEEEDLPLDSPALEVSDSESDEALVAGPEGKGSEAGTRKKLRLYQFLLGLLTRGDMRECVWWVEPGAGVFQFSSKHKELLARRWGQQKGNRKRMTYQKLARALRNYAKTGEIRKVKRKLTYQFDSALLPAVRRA
Assay [9] deals with T6, ELK3 (Homo sapiens, UniProt P41970 1-407).
T6 sequence: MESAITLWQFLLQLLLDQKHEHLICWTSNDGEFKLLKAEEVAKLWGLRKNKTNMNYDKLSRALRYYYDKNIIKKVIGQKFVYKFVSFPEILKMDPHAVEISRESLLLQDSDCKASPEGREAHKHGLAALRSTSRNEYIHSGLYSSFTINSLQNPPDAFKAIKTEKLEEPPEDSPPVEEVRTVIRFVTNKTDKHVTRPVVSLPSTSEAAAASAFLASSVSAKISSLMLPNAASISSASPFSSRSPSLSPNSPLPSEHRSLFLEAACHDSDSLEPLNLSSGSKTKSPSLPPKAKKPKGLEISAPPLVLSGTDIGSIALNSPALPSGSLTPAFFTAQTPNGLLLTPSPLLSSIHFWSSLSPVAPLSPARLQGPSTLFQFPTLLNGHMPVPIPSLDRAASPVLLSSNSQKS
The method, boiled down:
as §1

Sequence of ELF1 (P32519 whole entry): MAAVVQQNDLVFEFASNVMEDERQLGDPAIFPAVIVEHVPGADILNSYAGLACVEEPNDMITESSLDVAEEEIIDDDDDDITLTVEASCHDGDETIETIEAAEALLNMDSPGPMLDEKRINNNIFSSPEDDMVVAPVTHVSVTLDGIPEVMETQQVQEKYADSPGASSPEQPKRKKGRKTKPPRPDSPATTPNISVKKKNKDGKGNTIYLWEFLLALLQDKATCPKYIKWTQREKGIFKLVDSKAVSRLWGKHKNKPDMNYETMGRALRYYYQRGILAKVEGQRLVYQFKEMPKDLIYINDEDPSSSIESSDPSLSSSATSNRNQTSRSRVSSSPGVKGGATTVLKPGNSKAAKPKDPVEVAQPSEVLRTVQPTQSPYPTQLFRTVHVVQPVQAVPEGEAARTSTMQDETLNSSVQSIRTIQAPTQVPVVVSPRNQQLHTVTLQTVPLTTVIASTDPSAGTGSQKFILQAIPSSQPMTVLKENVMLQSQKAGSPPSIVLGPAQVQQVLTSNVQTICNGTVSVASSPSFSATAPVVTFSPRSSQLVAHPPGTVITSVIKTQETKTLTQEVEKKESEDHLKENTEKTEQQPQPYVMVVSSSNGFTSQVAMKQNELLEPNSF

As for ATCTGT, the binding signal in [1] is 1.25 fold enrichment (6-mer frequency, TF over GST control); in assay [2], 1.24 fold enrichment (6-mer frequency, TF over GST control); in [3] it was 1.18 fold enrichment (6-mer frequency, TF over GST control); in assay [4], 1.19 fold enrichment (6-mer frequency, TF over GST control); in assay [5], 1.18 fold enrichment (6-mer frequency, TF over GST control); in assay [6] it was 1.11 fold enrichment (6-mer frequency, TF over GST control). For the same sequence, the binding signal in assay [7] was 1.13 fold enrichment (6-mer frequency, TF over GST control); in assay [8], 1.14 fold enrichment (6-mer frequency, TF over GST control); in assay [9], 1.07 fold enrichment (6-mer frequency, TF over GST control).

The values above are taken from PMC7862700, “An all-to-all approach to the identification of sequence-specific readers for epigenetic DNA modifications on cytosine”.
